Screen size: about 48,000 compounds; about 13,000 (27%) showed an effect of 50% or more. This is one part of the list.
System: Wolbachia pipientis
Assay: Anti-Wolbachia Cell-Based Screen
Type: functional
Design: scale not given: in the data most compounds retested in dose-response had high values
Details: 5 µM

| Structure (SMILES) | Percent Effect [%] |
| --- | --- |
| Cc1cc(NC(=O)Cn2ccccc2=O)n(C)n1 | -5.406 |
| CN(C)CCN1C[C@@H]2CN(c3ccccc3)C[C@@H]2C1=O.O=C(O)C(F)(F)F | 89.24 |
| CC(C)N(CC(=O)Nc1cccc(C(=O)N(C)C)c1)C1CC1 | 5.845 |
| CCN1CC(C(=O)NC(C)(C)C)CC1=O (centres undefined) | -9.629 |
| CSCCCN1C[C@H]2CC[C@@H]1CN(Cc1[nH]cnc1C)C2 | 27.65 |
| CN(Cc1n[nH]c2c1CCCC2)C(=O)c1cccc(CCC(C)(C)O)c1 | -30.85 |
| CCC1CC(=O)NCc2nc3sc(C)cn3c21 (centres undefined) | 11.81 |
| COc1cc(CN2CC[C@@]3(CCCO3)[C@@H](O)C2)ccc1F | -7.237 |
| O=C(Cn1cccn1)N1CCC(c2nnc(C(F)(F)F)o2)CC1 | 121.4 |
| CC1(c2ccccc2)CCC(=O)N(CCN2CCCOC2=O)C1 (centres undefined) | -2.659 |
| Cc1cc(-c2cccc(-c3ccn(CCCO)n3)c2)nc(N(C)C)n1 | 105.4 |
| Cc1cc(-c2nnc(SCC(=O)O)n2C(C)c2ccccc2)nn1C (centres undefined) | 4.931 |
| COc1cncc(N2CCN(Cc3cccn3C)CC2)n1 | -11 |
| Cn1ccnc1CN1CCc2ncnc(N3CCCC(C#N)C3)c2CC1 (centres undefined) | 91.92 |
| Cc1nc2c(c(N[C@H](C(N)=O)C(C)C)n1)Cc1ccccc1OC2 | 105 |
| CCS(=O)(=O)N1CCCC2(CCCN2C(=O)c2cn(C)cn2)C1 (centres undefined) | 0.7731 |
| CN(Cc1cccc(OC(F)(F)F)c1)C(=O)c1ccncc1F | 3.384 |
| Cc1nonc1NC(=O)CCn1cc(Br)ccc1=O | -2.489 |
| Cc1nnc(CN2CCCC(c3cc(C(N)=O)[nH]n3)C2)o1 (centres undefined) | -6.189 |
| Cc1ccn(-c2ccc(N3CCCN(Cc4ccccc4)CC3)nn2)n1 | 1.996 |
| Cc1cc(NCC2CC(=O)Nc3ccccc32)nc(C)n1 (centres undefined) | 2.28 |
| O=C1CCC2(CCN(Cc3cc(F)cc(F)c3)CC2)CN1CCO | -11.07 |

| Structure (SMILES) | Percent Effect [%] |
| --- | --- |
| Fc1ccc(-c2nc(CN3CCOC(Cn4cccn4)C3)co2)cc1 (centres undefined) | 92.05 |
| CN(C)C(CNCc1nc(-c2ccsc2)no1)c1ccco1 (centres undefined) | 15.02 |
| Cc1ccccc1C(=O)N1CC2(COC(C)(C)OC2)C1 | -1.566 |
| CN(Cc1ccn[nH]1)Cc1c[nH]nc1-c1ccc(F)cc1 | 4.933 |
| Cc1ccc(CN2CCC[C@]3(C(=O)O)CN(c4ncccn4)C[C@@H]3C2)o1.O=C(O)C(F)(F)F | -9.127 |
| CNC(=O)c1cc2c(nc1N(C)C)CCN(c1ncc(F)cn1)CC2.O=C(O)C(F)(F)F | 86.67 |
| CN(C)CCNC(=O)c1noc2c1CN(C(=O)N(C)C)CC2 | 9.564 |
| COC(=O)C(c1cc(F)ccc1F)N(C)C(=O)c1ccccn1 (centres undefined) | 114.5 |
| Cc1cc(C(=O)NCC(c2ccsc2)N(C)C)no1 (centres undefined) | 113.7 |
| Cc1nc(N2CCCC2)nc2c1CCN(Cc1nccn1C)CC2.O=C(O)C(F)(F)F | 105.6 |
| Cc1ncsc1C(=O)N1CCC(c2ncncc2-c2ccnc(N)c2)C1 (centres undefined) | 113.1 |
| Cc1cccc(C(=O)Nc2cccc3c2C(=O)NC3)n1 | -5.114 |
| CCN1CC2(CC1=O)CN(Cc1cnn(C)c1)CCN(C(C)=O)C2.O=C(O)C(F)(F)F (centres undefined) | 1.894 |
| CCc1c(C(=O)N2CCOC(C)(C)C2)cnn1-c1ccccn1 | 19.62 |
| Cc1ccc(CN2CC[C@@H](N(C)C(C)C)[C@@H]2Cc2ccccc2)o1 | -15.45 |
| N#CCCCS(=O)(=O)NC1(c2cccc(Br)c2)CC1 | 115.6 |
| CC(=O)Nc1ccc2nn(C(C)C)cc2c1 | 3.305 |
| Cc1cc(C(=O)Nc2nnn[nH]2)ccc1I | -9.005 |
| O=C(CN1CCCc2c(F)cc(Br)cc21)N1CCCC1 | -2.164 |
| COCC(=O)N1CCC2(CC1)CC(COC)N(c1ncccn1)C2.O=C(O)C(F)(F)F (centres undefined) | -2.409 |
| Cc1csc(N2CCCN(C(=O)C(C(C)C)n3cncn3)CC2)n1 (centres undefined) | -4.935 |
| COc1coc(CN2CCCC(CCc3ccc(F)c(F)c3)C2)cc1=O (centres undefined) | 29.51 |

| Structure (SMILES) | Percent Effect [%] |
| --- | --- |
| CSC(CNS(C)(=O)=O)c1cccc(Cl)c1 (centres undefined) | 9.109 |
| CN(C)C(C(=O)N1CCC(CCO)CC1)c1ccccc1F (centres undefined) | -9.373 |
| Cc1cnn(CC2CCCCN2c2ncnc3ccccc23)c1 (centres undefined) | -9.464 |
| CNC(=O)c1cccnc1NCCOc1ccccc1 | 11.05 |
| c1cncc(CN2CCn3cc(CN4CCCCC4)nc3C2)c1 | 99.27 |
| O=c1ccc(-n2cccn2)nn1CCNS(=O)(=O)c1ccc(F)c(Cl)c1 | 8.551 |
| Cn1cc(CN2CCC(c3[nH]ncc3S(C)(=O)=O)C2)cn1 (centres undefined) | 89.03 |
| CC(C)=CCCC(C)CN1CCC(n2cc(C(=O)NCCO)nn2)CC1 (centres undefined) | -5.673 |
| Cc1nn2c(N3CCC(O)CC3)cc(-c3ccccc3)nc2c1C | 1.799 |
| Cc1ccc(-c2nc(CN3CCOCS3(=O)=O)c(C)o2)cc1 | -5.038 |
| Cc1ccc(C(=O)N2C[C@H]3CCCC(OCc4cccnc4)[C@H]3C2)cn1.O=C(O)C(F)(F)F.O=C(O)C(F)(F)F (some centres undefined) | -3.164 |
| CCc1ccc(CN2CCN(c3ccc(Cl)nn3)CC2)nc1 | -1.382 |
| Cc1cc(-c2cnc(NC3CC3)nc2-c2ccoc2)on1 | 98.24 |
| Cc1ccc(CN2CCC(Cc3nnc(CO)n3C)CC2)cc1C | -13.27 |
| CS(=O)(=O)c1cncnc1C1CCCNC1.Cl (centres undefined) | 112 |
| O=C(c1ccc(C2CCCN2)s1)N1CCN(C(=O)N2CCOCC2)CC1 (centres undefined) | 14.1 |
| CC(C)[C@H]1COC(=O)N1CC(=O)N1CCCN(C(=O)c2ccoc2)CC1 | -24.24 |
| Cn1ncnc1NCc1ccc(Cl)cc1 | 106 |
| Cn1cc(N2C(=O)C[C@@H]3[C@@H]2CCN3C(=O)c2ccco2)cn1 | -4.812 |
| COc1ccc(OC)c(C2CCN(C(=O)C3CCS(=O)(=O)CC3)C2)c1 (centres undefined) | -1.419 |

Source: ChEMBL document CHEMBL3988442, “University of Dundee, Small-Polar-MMV Screening Library” (2021)
